KDM5B inhibitor – KDM5B demethylase inhibition; AID 1347165; 220,000 tested, 2.6% active; KDM5B demethylase, FDH-coupled NADH fluorescence (FDH is formaldehyde dehydrogenase); Q9UGL1; Potency, µM (top dose mostly 57.7 µM), most hits filed as inhibitors; active means well fitted inhibition curve with a large enough effect; further: nearly all actives have a fitted effect of over 70% in size
Target sequence (Q9UGL1 whole entry, looked up): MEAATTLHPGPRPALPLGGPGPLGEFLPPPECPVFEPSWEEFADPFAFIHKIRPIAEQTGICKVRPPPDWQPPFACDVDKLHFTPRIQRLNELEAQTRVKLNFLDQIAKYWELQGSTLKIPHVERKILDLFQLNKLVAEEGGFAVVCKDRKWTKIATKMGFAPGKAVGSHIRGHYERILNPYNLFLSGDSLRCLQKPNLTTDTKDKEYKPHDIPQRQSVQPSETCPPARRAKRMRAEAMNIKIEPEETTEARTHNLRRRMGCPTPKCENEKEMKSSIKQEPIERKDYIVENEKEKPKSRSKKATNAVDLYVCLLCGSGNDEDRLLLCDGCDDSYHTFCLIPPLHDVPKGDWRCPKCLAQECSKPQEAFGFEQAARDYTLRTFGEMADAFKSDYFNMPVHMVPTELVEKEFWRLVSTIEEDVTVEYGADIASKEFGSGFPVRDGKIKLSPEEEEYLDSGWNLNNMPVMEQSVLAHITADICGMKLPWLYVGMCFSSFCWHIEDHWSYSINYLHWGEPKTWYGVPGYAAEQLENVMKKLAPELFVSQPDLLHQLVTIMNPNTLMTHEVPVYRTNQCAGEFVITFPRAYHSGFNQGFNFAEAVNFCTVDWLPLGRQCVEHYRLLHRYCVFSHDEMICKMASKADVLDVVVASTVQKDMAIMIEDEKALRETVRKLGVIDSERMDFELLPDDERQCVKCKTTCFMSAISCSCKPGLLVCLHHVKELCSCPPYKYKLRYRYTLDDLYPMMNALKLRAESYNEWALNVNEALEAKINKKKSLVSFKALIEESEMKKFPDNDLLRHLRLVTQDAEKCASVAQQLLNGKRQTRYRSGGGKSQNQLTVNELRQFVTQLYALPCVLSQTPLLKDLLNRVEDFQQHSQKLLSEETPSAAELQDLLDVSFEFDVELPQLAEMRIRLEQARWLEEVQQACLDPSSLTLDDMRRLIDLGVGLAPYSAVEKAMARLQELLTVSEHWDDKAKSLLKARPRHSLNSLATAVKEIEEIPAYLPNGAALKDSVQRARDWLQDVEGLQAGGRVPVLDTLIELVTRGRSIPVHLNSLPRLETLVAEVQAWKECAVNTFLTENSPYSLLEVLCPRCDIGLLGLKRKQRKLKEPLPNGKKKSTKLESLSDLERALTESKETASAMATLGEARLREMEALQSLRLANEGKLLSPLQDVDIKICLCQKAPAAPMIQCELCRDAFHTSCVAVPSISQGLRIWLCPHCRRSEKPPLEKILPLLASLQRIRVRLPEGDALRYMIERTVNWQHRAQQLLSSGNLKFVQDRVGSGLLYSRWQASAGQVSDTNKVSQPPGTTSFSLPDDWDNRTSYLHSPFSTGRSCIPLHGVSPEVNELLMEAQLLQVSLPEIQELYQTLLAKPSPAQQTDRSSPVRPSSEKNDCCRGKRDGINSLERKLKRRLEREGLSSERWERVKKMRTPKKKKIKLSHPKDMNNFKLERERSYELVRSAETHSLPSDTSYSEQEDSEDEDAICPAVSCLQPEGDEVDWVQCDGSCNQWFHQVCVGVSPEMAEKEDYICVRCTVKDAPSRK
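Here, H3K4me3 peptide (12.5 µM in substrate mix) is demethylated by KDM5BΔAP, 200 nM final, after 10 min compound exposure. Formaldehyde product is coupled through FDH (0.25 U/mL in mix) to NADH fluorescence; 30-min ΔRFU feeds dose-response curves.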
Hits are given with their value; - = inactive. The sample as a whole holds a higher share of hits than the screen did.

SMILES	KDM5B inhibitor
COc1cccc(NC(=O)N2CC[C@@H](CC(=O)O)[C@@H](CC3=NCCc4cc(OC)c(OC)cc43)C2)c1	-
Cc1cc2oc(=O)cc(CN3CCN(CCO)CC3)c2cc1Cl	-
Cc1cc(C)c(C(C)NC(=O)Cn2nnn(-c3ccccc3)c2=O)cc1C (stereo not drawn)	-
CN(C)Cc1nnc(C2CC(NC(=O)c3cn(-c4ccccc4)nn3)C2)n1C (stereo not drawn)	-
Cn1c(=O)c2c(ncn2CC(=O)c2ccc3ccccc3c2)n(C)c1=O	-
CCCNC(=O)c1cccc(CNCc2cccnc2)c1	-
CC(=O)Nc1cc(C(=O)NCc2ccccc2C)c2ccc(C)nc2c1	25µM
CCCCCn1nc(C(=O)NCc2ccco2)c2ccccc2c1=O	-
O=C(CCC(=O)c1ccc2c(c1)OCCO2)NC1CCCCC1	-
Cc1cnc(C(=O)Oc2ccc(Cl)cc2Cl)cn1	-
Cc1ccccc1C(=O)OCC1CCC[N+]2(C)CCCCC12 (stereo not drawn)	-
CSc1nc2n(n1)C(c1cccc(Cl)c1)C1=C(CCCC1=O)N2 (stereo not drawn)	-
Cc1nc(-c2ccsc2)sc1C(=O)Nc1ccc2[nH]c(=O)[nH]c2c1	-
Cc1cc(C[C@@H]2COC[C@@H]2NC(=O)CCc2nc(-c3ccccc3C)no2)on1	-
CCc1cccc2c(C(=O)COC(=O)c3ccc(C)s3)c[nH]c12	-
O=C1CCCC2=C1C(c1ccc(Br)cc1)n1nc(-c3ccco3)nc1N2 (stereo not drawn)	-
COc1ccc(-c2c(C)nn3c(-c4ccccc4)cc(-c4ccccc4)nc23)cc1OC	-
Cc1ccc2ncc(C(=O)N3CCN(c4ccccc4F)CC3)c(=O)n2c1	-
CCCCC(=O)Nc1cccc(-c2nc3ccccc3o2)c1C	-
O=C(CN1CCN(c2cccc(Cl)c2)CC1)NC1CCS(=O)(=O)C1 (stereo not drawn)	-
COc1ccc2nc(C)c(C(=O)NC34CC5CC(CC(C5)C3)C4)cc2c1	-
Cc1ccc(C(=O)Nc2ccc(CCC(=O)N(C)C)cc2)cc1	-
CC(=O)N[C@@H]1CN(C(=O)c2cnc3ccccc3c2)C[C@H]1c1ccc(C)cc1	-
Cc1cccc(N/N=C/c2ccc(Cl)c(Cl)c2)c1	-
Cc1cc(-c2nc(C3CCOC3)no2)c2ccccc2n1 (stereo not drawn)	28µM
SMILES	KDM5B inhibitor
CNc1nc2c(s1)C(c1ccc(Cl)cc1)CC(=O)N2 (stereo not drawn)	32µM
Cc1cccc(NC(=O)COC(=O)c2ccc3ccccc3n2)c1	-
C=CCN1CCN(C(=O)c2nnn3cc(-c4ccccc4)[nH]c(=O)c23)CC1	28µM
CCOc1nccnc1NC1CCN(S(=O)(=O)C2CC2)CC1	31.6µM
O=C(NCc1ccccc1F)c1ccccc1-c1ccccc1	-
CCOc1ccc2c(=O)c(Oc3ccc(C(=O)OC)cc3)c(C)oc2c1	-
O=C1CN(C(=O)Cn2ccc3cc(Cl)ccc32)CCN1	-
Cc1cc(NC2CC(C)(C)NC(C)(C)C2)nc(C(C)C)n1	-
C=CCn1c(SCc2coc(-c3ccc(F)cc3)n2)nnc1C1CCS(=O)(=O)C1 (stereo not drawn)	-
Cc1ccc(C(=O)N2CCC[C@H]2c2nc(-c3ccccc3)no2)cc1	-
NC(=O)Cc1csc(NC(=O)CCc2ncc(-c3ccc(F)cc3)o2)n1	-
COc1ccc(-c2ccnc(-c3nnc(C)n3C(C)C)c2)cc1OC	35µM
Cn1c(C(=O)NCC2CC2)nc2nc(-c3ccccc3)c(Cl)cc21	39.8µM
CC(C)=CC(=O)NCCSc1ccccc1	-
CC(C)C1CN(c2cncc(C(=O)N3CCCC3)n2)CCC(=O)N1CC1CC1 (stereo not drawn)	28.2µM
Cc1nnc2ccc(N3CCC(C(=O)Nc4ccc5c(c4)OCO5)CC3)nn12	-
Cc1ccc(/C=C/c2ccc3cc(C)ccc3n2)cc1	-
O=C(c1ccn2nccc2c1)N1CCOCC1	32µM
O=C(c1ccnc2[nH]ccc12)N1CCOCC1	126µM
COc1ccc(C2(C(=O)N[C@H]3COC[C@H]3Cc3cc(C)no3)CCCC2)cc1	-
CC1(C(=O)NCCCn2ccnc2)COCc2cnc(Nc3ccccc3)nc21 (stereo not drawn)	-
CN(C)Cc1nnc(C2CC(Nc3cncc(C(=O)N(C)C)n3)C2)n1C (stereo not drawn)	28µM
C=CCN1CCN(C(=O)c2cccs2)CC1	-
COc1ccc(OC)c(COC(=O)c2cc(OC)ccc2Br)c1	-
CCn1nccc1C(=O)N1CCN(c2cc(-c3ccccc3)[nH]n2)CC1	-
SMILES	KDM5B inhibitor
Cc1ccc(C(=O)N2CCC(N3CCCC3=O)CC2)cc1	-
Cc1ccc(-c2cnc(CCC(=O)Nc3ccn(C)n3)o2)cc1C	-
Cc1ccc2[nH]c(CN3CC[C@H]4NCCC[C@]4(CO)C3)cc(=O)c2c1	13µM
Cc1c(-c2cc(C(=O)N3CCC(=O)N(CC4CC4)C(C(C)C)C3)no2)cnn1C (stereo not drawn)	-
O=C(NCCn1nc(-c2ccc(F)cc2)ccc1=O)c1cccc(C(F)(F)F)c1	-
c1ccc(CCNc2ncncc2-c2nc(-c3ccccc3)no2)cc1	35µM
COC(=O)C1=C(N)OC2=C(C(=O)CC(C)(C)C2)C1c1ccc(Cl)cc1 (stereo not drawn)	-
COc1ccc(CNC(=O)c2cc(C)nn2-c2ccccc2)cc1	-
c1cc(CNC2CCCC2)cs1	-
COc1ccc(-c2nc3c(c(-c4ccccc4)n2)CN(C(=O)Nc2ccccc2)CC3)cc1	-
CC(=O)N1CCc2cc(S(=O)(=O)CCC(=O)N3CCC(CCOc4ccccc4)C3)ccc21 (stereo not drawn)	-
CCCOc1ccc(NC(=O)c2ccccc2Cl)c2cccnc12	-
O=C1N(C2CCOCC2)CCCC12CCN(c1ccc(Cl)cn1)C2 (stereo not drawn)	28µM
CCCN1CCC(N(C)C(=O)c2ccc(N(C)C)c(F)c2)CC1	-
Cc1cc(NC(=O)COc2c(Cl)cccc2Cl)n(C)n1	-
CS(=O)(=O)c1ccc2nc(NC(=O)CSCc3ccc(Cl)cc3)sc2c1	-
O[C@@H]1C[C@@H](c2nc(-c3ccccn3)no2)N(Cc2cccc(OC(F)(F)F)c2)C1	-
Cc1ccc(-c2cn3c(n2)N(C(=O)c2cnn4cccnc24)CCC3)cc1	-
COc1ccc2c(c1)CCN=C2C[C@H]1CN(C(=O)C(=O)O)CC[C@H]1CC(=O)O	28µM
CC1=C[C@@H](CN2CCN(c3ccc(F)cc3)CC2)[C@H](C(C)C)C[C@H]1Cc1nnc(-c2cncn2C)o1	-
CN1CCN(C(=O)c2cc(Br)cn2C)CC1	-
O=C(O)C[C@@H]1CCN(S(=O)(=O)c2ccc(Cl)cc2)C[C@@H]1CC1=NCCc2cc(F)ccc21	-
CCc1c(C)sc(NC(=O)CCl)c1C#N	-
COc1cccc(-c2cc3c(=O)n(CCNC(=O)c4cc(C)cc(C)c4)ccn3n2)c1	32µM
O=C(NC1CCCC1)c1csc(N2CCN(c3ccccc3F)CC2)n1	-
Cc1nn(CC(=O)Nc2ccccc2N2CCCCC2)c(=O)c2ccccc12	-
O=C(CN1CC2CC(C1)[C@H]1CCCC(=O)N1C2)NCCCN1CCOCC1 (stereo partly drawn)	-
O=C(Nc1ccccc1-c1ccccc1)c1ccc(Cl)cc1	-
CCn1c(COc2cc(C)cc(C)c2)nnc1SCC(=O)NC1CCCC1	-

Compound activity (PubChem)
